Key:
Type in all cases: functional
[1] = system: Plasmodium falciparum; experiment: GSK_TCMDC: Inhibition of Plasmodium falciparum 3D7 in whole red blood cells, using parasite LDH activity as an index of growth. Test compounds present at 2uM
[2] = system: Plasmodium falciparum; experiment: GSK_TCMDC: Inhibition of Plasmodium falciparum Dd2 in whole red blood cells, using parasite LDH activity as an index of growth. Test compounds present at 2uM
[3] = system: HepG2; experiment: GSK_TCMDC: Percent inhibition of human HepG2 cell line. Test compounds present at 10uM.

Row | Structure (SMILES) | Inhibition [1] | Inhibition [2] | Inhibition [3]
1 | COc1ccc(OC)c(NC(=O)c2c(-c3c(F)cccc3Cl)noc2C)c1 | 94% | 25% | 0%
2 | COc1ccc2nccc([C@@H](O)CN3CCC(NCc4ccc5c(c4)sc(=O)n5C)CC3)c2c1.O=C(O)C(=O)O | 100% | 72% | 10%
3 | CCCc1ccccc1Nc1nc(C)cc(N(CC)CCCN2CCCCC2)n1.O=C(O)C(F)(F)F | 98% | 49% | 27%
4 | Cc1ccccc1CNc1noc(-c2sccc2Br)n1 | 99% | 88% | 0%
5 | Cc1cccc2nc(-c3cccc(-c4ccc(NC(=O)CS(C)(=O)=O)cc4)c3)[nH]c12 | 85% | 8% | 3%
6 | Cc1c(CC(=O)NCCC2CCN(CCCCCNC(=O)/C=C/c3ccc(Cl)c(Cl)c3)CC2)sc2ccc(Cl)cc12 | 92% | 8% | 59%
7 | Cc1cc(N[C@@H](Cc2ccccc2)C(=O)NCc2cccs2)nc(NCCOc2ccccc2)n1.O=C(O)C(F)(F)F | 93% | 31% | 2%
8 | COC(=O)Nc1cc(C(F)(F)F)ccc1N1CCCC(NS(=O)(=O)c2ccc(C(C)(C)C)cc2)C1 (stereo not drawn) | 97% | 90% | 0%
9 | NS(=O)(=O)c1cccc(-c2ccc3ncc(N4CCOCC4)nc3c2)c1 | 96% | 74% | 17%
10 | FC(F)(F)c1ccc2nccc(NCc3ccccc3)c2c1 | 93% | 56% | 18%
11 | C[C@H](Nc1c(Nc2ccc3[nH]ccc3c2)c(=O)c1=O)C1CCCCC1 | 96% | 11% | 7%
12 | COc1c(C2=CCN(CCCCNC(=O)c3ccc(-c4ccc(C#N)cc4)cc3)CC2)c(C)cc2c1C(C)(C)CCC2(C)C | 92% | 88% | 18%
13 | CC(C)CNCc1ccc(-c2cccc(CNc3ccc4ncccc4c3)c2)cc1.O=C(O)C(F)(F)F | 96% | 31% | 29%
14 | COc1cc2c(C3CCN(CC4CCC(NC(=O)/C=C/c5ccc(Cl)c(Cl)c5)CC4)CC3)c[nH]c2cn1 (stereo not drawn) | 100% | 100% | 44%
15 | CCCN1CCN(CCCNC(=O)c2cc3c(-c4ccc(Cl)cc4)nn(C)c3s2)CC1 | 88% | 20% | 46%
16 | CN(C)c1ccc(-c2csc(C(=O)NCC3CCN(CC4CCCCC4)C3)c2)cc1.O=C(O)C(F)(F)F (stereo not drawn) | 86% | 28% | 35%
17 | OCc1ccc(-c2cncc(Nc3ccc(F)c(Cl)c3)c2)cc1 | 92% | 99% | 2%
18 | CCCCCCCNC(=O)NCC1CCCN(CCCCCNC(=O)/C=C/c2ccc(Cl)c(Cl)c2)C1 (stereo not drawn) | 86% | 7% | 98%
19 | CC(=O)Nc1ccc2[nH]cc(C3CCN(CC4CCC(NC(=O)/C=C/c5ccccc5Cl)CC4)CC3)c2n1 (stereo not drawn) | 100% | 79% | 16%
20 | O=C(NC1CCCCN(Cc2ccccc2O)C1)c1cccc(Cl)c1.O=C(O)C(F)(F)F (stereo not drawn) | 86% | 30% | 15%
21 | COc1ccc(Nc2ncc(Cl)c(Nc3cccnc3C(N)=O)n2)cc1N1CCN(C)CC1.Cl | 95% | 97% | 77%

Row | Structure (SMILES) | Inhibition [1] | Inhibition [2] | Inhibition [3]
22 | FC(F)(F)c1ccc2[nH]c(-c3cccc(-c4ccc(CNCc5ccccc5)cc4)c3)nc2c1.O=C(O)C(F)(F)F | 100% | 99% | 25%
23 | Nc1nccc2ccc(-c3ccc4ncccc4c3)cc12.O=C(O)C(F)(F)F | 100% | 100% | 97%
24 | COc1ccc(-n2ccnc2SCC(=O)Nc2cccc(C(F)(F)F)c2)c(OC)c1 | 98% | 88% | 0%
25 | COC(=O)c1cccc(CNCc2cccc(-c3cccc(-c4nc5cccc(C)c5[nH]4)c3)c2)c1.O=C(O)C(F)(F)F | 100% | 47% | 0%
26 | CN(C)C(CNc1ncnc2cc(Cl)ccc12)Cc1ccccc1 (stereo not drawn) | 96% | 88% | 13%
27 | O=C(Nc1cccc(-c2cccc(-c3nc4cc(C(F)(F)F)ccc4[nH]3)c2)c1)c1c[nH]cn1 | 100% | 100% | 14%
28 | COc1ccc(-c2cccc(NC(=O)c3ccc(F)cc3)c2)cc1CN1CCCN(C)CC1.O=C(O)C(F)(F)F | 100% | 35% | 26%
29 | CC(C)(C)c1cc(NC(=O)c2ccc(Cl)c([N+](=O)[O-])c2)cc(C(C)(C)C)c1 | 93% | 7% | 0%
30 | COc1cccc(CN2CCCN(Cc3cccc(NC(=O)c4ccc(-c5ccccc5)cc4)c3)CC2)c1.O=C(O)C(F)(F)F | 86% | 8% | 35%
31 | O=C(Nc1ccc(OC2CCN(Cc3ccc(F)cc3)C2)c(Cl)c1)c1cccs1.O=C(O)C(F)(F)F (stereo not drawn) | 98% | 97% | 21%
32 | COc1cc(C(=O)N2N=C(c3c(-c4ccccc4)c4cc(Br)ccc4[nH]c3=O)CC2c2cccc([N+](=O)[O-])c2)cc(OC)c1OC (stereo not drawn) | 93% | 95% | 1%
33 | CC1CCN(Cc2cccc(C(=O)NCc3ccc(F)c(-c4cccc(CN5CCN[C@@H](C)C5)c4)c3)c2)CC1.O=C(O)C(F)(F)F | 91% | 64% | 26%
34 | Cc1cccc2nc(-c3ccc(-c4ccc(CN5CCOCC5)cc4)cc3)[nH]c12.O=C(O)C(F)(F)F | 92% | 86% | 29%
35 | CN(C)CCN(C)Cc1ccc(-c2ccc(NS(=O)(=O)c3cccc4cccnc34)cc2)cc1.O=C(O)C(F)(F)F | 93% | 16% | 23%
36 | C[C@H]1CN(Cc2cccc(-c3cc(CNC(=O)c4cccc(C(=O)c5ccc(Cl)c(Cl)c5)c4)ccc3F)c2)CCN1 | 85% | 42% | 40%
37 | COc1cccc(NC(=O)Nc2ccc(Nc3nc(C)cc(N4CCCC4)n3)cc2)c1 | 100% | 100% | 28%
38 | O=[N+]([O-])c1ccc2c(-c3ccccc3)c(-c3ccccc3)n(O)c2c1 | 97% | 11% | 8%
39 | Cc1ccc(OC2CCN(c3ccc(C(=O)NC4CC4)cn3)CC2)cc1 | 87% | 75% | 11%
40 | O=C(Nc1ccc2c(c1)CCN2C1CCN(Cc2cccc3cc[nH]c23)C1)c1ccco1 (stereo not drawn) | 88% | 86% | 0%
41 | COc1ccccc1C1CCN(C2CCC(NC(=O)/C=C/c3cc(F)cc(C(F)(F)F)c3)CC2)CC1 (stereo not drawn) | 98% | 57% | 92%
42 | CCOC(=O)C(=CNc1ccc(Cc2cnc(N)nc2N)cc1CC)C(=O)OCC | 87% | 7% | 47%

Row | Structure (SMILES) | Inhibition [1] | Inhibition [2] | Inhibition [3]
43 | CN1CCCC(CN2CCN(Cc3cccc(-c4ccc(-c5nc6ccccc6[nH]5)s4)c3)CC2)C1.O=C(O)C(F)(F)F (stereo not drawn) | 99% | 99% | 52%
44 | CC(=O)Nc1nc(C(=O)Nc2ccc(-c3ccc(-c4nc5cc(F)ccc5[nH]4)cc3)cc2)cs1 | 100% | 33% | 17%
45 | CCn1cc(C=C2Oc3c(ccc(O)c3CN3CCCCC3)C2=O)c2ccccc21 | 100% | 99% | 0%
46 | Oc1ccc2[nH]cc(C3CCN(CCC(c4ccccc4)c4ccccc4)CC3)c2c1 | 90% | 42% | 27%
47 | COc1cc(NCCCNCc2cn(Cc3cc(Br)cc(Br)c3)c3ccccc23)nc2ccccc12 | 100% | 85% | 99%
48 | Nc1nc(N)c2c(Cc3ccccc3)cccc2n1 | 94% | 3% | 68%
49 | COc1cc(Cc2cnc(N)nc2N)cc(OCCCCCC(=O)O)c1OC.Cl | 95% | 2% | 0%
50 | CCOc1ccc2nc(C)cc(N/N=C/c3cccc([N+](=O)[O-])c3)c2c1 | 100% | 93% | 7%
51 | Br.CC(=O)CSC(C=Cc1ccc(N(C)C)cc1)=Nc1ccccc1 | 81% | 42% | 38%
52 | Cl.O=C(Nc1ccc2c(c1)CCN(C1CCC1)CC2)c1ccc(-n2ccnc2)cn1 | 92% | 0% | 8%
53 | N#Cc1ccc(NC(=O)NC2CCN(CCCCCNC(=O)/C=C/c3ccc(Cl)c(Cl)c3)CC2)cc1 | 98% | 4% | 15%
54 | Cl.N#Cc1cccc(/C=C/C(=O)NC2CCC(CCN3CCc4ccc(-c5cnccn5)cc4CC3)CC2)c1 (stereo not drawn) | 93% | 47% | 22%
55 | COc1cccc(CCNCc2ccc(-c3cccc(CNC4CCCC4)c3)cc2)c1.O=C(O)C(F)(F)F | 100% | 45% | 14%
56 | Cc1cccc2nc(-c3cccc(-c4ccc(CNCc5cnn(-c6ccccc6)n5)cc4)c3)[nH]c12.O=C(O)C(F)(F)F | 100% | 66% | 20%
57 | Cl.Clc1cnc2ccc3c(c2c1CCN1CCC(NCc2cc4c(cn2)OCCO4)CC1)OCCO3 | 92% | 18% | 3%
58 | Cc1cccnc1CNc1nccc2c(C)c(C)[nH]c12.Cl | 100% | 28% | 27%
59 | COc1cc(CNCCCCCCNCc2cc(OC)c3ccccc3c2OC)c(OC)c2ccccc12.CS(=O)(=O)O | 100% | 40% | 99%
60 | CCCCCc1cc(OCCN(C)C)cc2c1C(=O)CC(C)(C)O2.Cl | 98% | 0% | 5%
61 | O=C(Nc1cccc(-c2nc3ccccc3[nH]2)c1)c1cccc(NC(=O)c2ccco2)c1 | 91% | 45% | 9%
